Records with an inconclusive call do not appear. Calls of active or inactive are those of the source. The call rests on the fitted dose curve; in most records, active means well fitted inhibition curve with a large enough effect; inconclusive means small, poorly fitted or top-dose-only effect; inactive means flat fitted curve, though single readings scatter.

What all share (experiment): qHTS profiling for inhibitors of Plasmodium falciparum proliferation (AID 504749); further: nearly all actives have a fitted effect of over 60% in size
What all share (details): P. falciparum in erythrocytes, SYBR Green DNA, 72 h; series mostly up to 28.7 µM
(In general: qHTS replaces the single test concentration by a dilution series.)

One assay concerns CP269. The procedure, abridged: (§1)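 SYBR Green fluorescence (ex 485 nm, em 535 nm) reports parasite DNA after 72 h compound exposure of infected red cells at 0.3% parasitemia, 2.5% hematocrit; signal normalized to 0.29 uM artemisinin and vehicle wells.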
In the next assay the test system is CP286. Put shortly:
as §1

For the next assay, the system named is CP291. The procedure, abridged: as §1
The test system of the next assay is CP297. The procedure, abridged:
as §1

In the next assay the test system is CP305. The procedure, abridged: as §1
A further assay deals with CP315. The procedure, abridged:
as §1

The subject of another assay is CP325. Put shortly:
as §1

A further assay has as its system CP329. Put shortly:
as §1

The next assay concerns CP335. Put shortly: as §1
The next assay relates to DFO2036. Put shortly: as §1
The next assay relates to DIV14. The procedure, abridged: as §1
The next assay concerns DIV17. The procedure, abridged: as §1
The subject of the next assay is DIV30. The procedure, abridged: as §1
The subject of the next assay is Dd2. Put shortly:
as §1

The test system of the next assay is ECU. The procedure, abridged: as §1
For another assay, the system named is FAB9. The procedure, abridged:
as §1

The subject of the next assay is GB4. The procedure, abridged:
as §1

The test system of another assay is HB3. Put shortly: as §1
In a further assay the test system is ICS. The procedure, abridged:
as §1

A further assay deals with JCK. Put shortly:
as §1
Potency means the concentration at half of the fitted maximal effect.

Consider `CC(C)(C)C(=O)OCOC(=O)[C@@H]1N2C(=O)[C@@H](N=CN3CCCCCC3)[C@H]2SC1(C)C`, for which the Potency result in the assay on CP269, in the assay with CP286, in the assay on CP291, with CP297, with CP305 and in the assay with CP315 was “inactive” each time. Also, the Potency result in the assay with CP325, in the assay with CP329, with CP335, in the assay with DFO2036, with DIV14 and in the assay on DIV17 was “inactive” throughout. The Potency entry in the assay with DIV30, in the assay with Dd2, in the assay on ECU, in the assay with FAB9, in the assay on GB4 and in the assay on HB3 was “inactive” in each case. The Potency result in the assay on ICS and with JCK was “inactive” each time.
`CCCCC/C=C\C/C=C\CCCCCCCC(=O)O`: the Potency entry with CP269, with CP286, in the assay with CP291, in the assay with CP297, with CP305 and in the assay with CP315 was “inactive” throughout. For the same compound, the Potency entry in the assay on CP325, with CP329, with CP335, in the assay with DFO2036, in the assay with DIV14 and in the assay with DIV17 was “inactive” in each case. In addition, the Potency entry in the assay on DIV30, in the assay with Dd2, in the assay with ECU, in the assay with FAB9, in the assay with GB4 and in the assay with HB3 was “inactive” throughout. Further, the Potency entry with ICS and with JCK was “inactive” throughout.
As to `COC(=O)[C@H]1[C@H]2C[C@@H]3c4[nH]c5ccccc5c4CCN3C[C@H]2C[C@@H](OC(=O)c2cc(OC)c(OC)c(OC)c2)[C@@H]1OC`, the Potency in the assay with CP269 is 675 nM (active); in the assay on CP286, 282 nM (active); in the assay with CP291 it was 675 nM (active); in the assay with CP297 it was 190 nM (active); with CP305, 849 nM (active); in the assay with CP315, 849 nM (active). Moreover, the Potency was 757 nM (active) with CP325; 151 nM (active) in the assay with CP329; 151 nM (active) in the assay on CP335; 355 nM (active) in the assay with DFO2036; 190 nM (active) in the assay with DIV14; 239 nM (active) in the assay with DIV17. The Potency with DIV30 is 135 nM (active); in the assay on Dd2, 89.1 nM (active); in the assay on ECU, 316 nM (active); in the assay on FAB9, 1260 nM (active); with GB4 it was 135 nM (active); in the assay with HB3 it was 794 nM (active). In addition, the values for the Potency in the assay on ICS and in the assay on JCK were 100 nM (active) and 891 nM (active), respectively.
As to `CCCCCCCCCCCCCC[n+]1ccc(C)cc1`, the Potency was 1690 nM (active) in the assay on CP269; 1260 nM (active) in the assay with CP286; 4260 nM (active) with CP291; 4780 nM (active) with CP297; 2390 nM (active) in the assay with CP305; 4780 nM (active) in the assay on CP315. Besides, the Potency is 3380 nM (active) in the assay on CP325; 4260 nM (active) with CP329; 4260 nM (active) in the assay on CP335; 4470 nM (active) in the assay with DFO2036; 1690 nM (active) in the assay on DIV14; 1900 nM (active) with DIV17. The Potency with DIV30 was 4780 nM (active); with Dd2, 2820 nM (active); with ECU it was 3160 nM (active); in the assay on FAB9, 12600 nM (active); with GB4 it was 1200 nM (active); in the assay on HB3, 3550 nM (active). Also, the Potency in the assay on ICS is 1580 nM (active).
Turning to `CO[C@H](C(=O)[C@@H](O)[C@@H](C)O)C1Cc2cc3cc(O[C@H]4C[C@@H](O[C@H]5C[C@@H](O)[C@H](O)[C@@H](C)O5)[C@@H](O)[C@@H](C)O4)c(C)c(O)c3c(O)c2C(=O)[C@H]1O[C@H]1C[C@@H](O[C@H]2C[C@@H](O[C@H]3C[C@](C)(O)[C@H](O)[C@@H](C)O3)[C@H](O)[C@@H](C)O2)[C@H](O)[C@@H](C)O1` (stereo partly drawn), the Potency in the assay on CP269 was 1350 nM (active); in the assay on CP286 it was 89.1 nM (active); in the assay with CP291, 1200 nM (active); with CP297 it was 2690 nM (active); in the assay on CP305, 757 nM (active); with CP315 it was 3380 nM (active). The Potency in the assay on CP325 was 1690 nM (active); with CP329, 1690 nM (active); in the assay on CP335, 151 nM (active); in the assay on DFO2036 it was 112 nM (active); in the assay on DIV14, 601 nM (active); in the assay on DIV17, 675 nM (active). Moreover, the Potency in the assay with DIV30 is 2390 nM (active); with Dd2, 89.1 nM (active); in the assay with ECU, 126 nM (active); in the assay with FAB9, 562 nM (active); in the assay with GB4, 675 nM (active); with HB3, 100 nM (active). The Potency with ICS is 79.4 nM (active).
For `CCCCCCCCCCCCCCCC(=O)OCC(COC(=O)CCCCCCCCCCCCCCC)OC(=O)CCCCCCCCCCCCCCC`, the Potency entry in the assay with CP269, with CP286, in the assay with CP291, in the assay on CP297, in the assay with CP305 and in the assay with CP315 was “inactive” each time. The Potency entry in the assay on CP325, in the assay on CP329, with CP335, with DFO2036, in the assay on DIV14 and with DIV17 was “inactive” each time. For the same compound, the Potency result with DIV30, in the assay with Dd2, with ECU, in the assay on FAB9, in the assay with GB4 and in the assay with HB3 was “inactive” each time. For the same compound, the Potency result with ICS and in the assay on JCK was “inactive” in each case.
Regarding `Cc1cn([C@H]2C[C@H](O)[C@@H](CO)O2)c(=O)[nH]c1=O`, the Potency result in the assay with CP269, in the assay on CP286, in the assay on CP291, in the assay on CP297, in the assay on CP305 and in the assay with CP315 was “inactive” each time. Further, the Potency result in the assay on CP325, in the assay with CP329, in the assay with CP335, with DFO2036, in the assay with DIV14 and in the assay on DIV17 was “inactive” in each case. Also, the Potency result with DIV30, in the assay on Dd2, in the assay on ECU, in the assay with FAB9, in the assay on GB4 and with HB3 was “inactive” in each case. The Potency result in the assay with ICS and with JCK was “inactive” each time.
`CCCCC(C)(O)C/C=C/[C@H]1[C@H](O)CC(=O)[C@@H]1CCCCCCC(=O)OC` (stereo partly drawn): the Potency entry with CP269, in the assay on CP286, in the assay with CP291, in the assay on CP297, in the assay with CP305 and in the assay with CP315 was “inactive” throughout. The Potency entry with CP325, with CP329, in the assay with CP335, with DFO2036, in the assay on DIV14 and in the assay on DIV17 was “inactive” each time. In addition, the Potency result in the assay on DIV30, in the assay on Dd2, in the assay with ECU, in the assay on FAB9, in the assay with GB4 and in the assay on HB3 was “inactive” in each case. The Potency entry in the assay with ICS and in the assay on JCK was “inactive” throughout.
As to `COC(F)(F)C(Cl)Cl`, the Potency entry in the assay with CP269, in the assay on CP286, in the assay with CP291, with CP297, in the assay on CP305 and in the assay with CP315 was “inactive” each time. The Potency entry with CP325, in the assay on CP329, in the assay with CP335, with DFO2036, in the assay with DIV14 and with DIV17 was “inactive” throughout. Further, the Potency result in the assay on DIV30, in the assay on Dd2, in the assay with ECU, with FAB9, in the assay on GB4 and in the assay on HB3 was “inactive” throughout. Also, the Potency result with ICS and in the assay on JCK was “inactive” each time.
With `CCOC(C)=O`, the Potency result with CP269, in the assay with CP286, in the assay on CP291, in the assay with CP297, in the assay with CP305 and in the assay with CP315 was “inactive” throughout. The Potency entry in the assay with CP325, in the assay on CP329, with CP335, with DFO2036, in the assay with DIV14 and with DIV17 was “inactive” in each case. The Potency result in the assay on DIV30, with Dd2, in the assay on ECU, in the assay on FAB9, in the assay on GB4 and in the assay on HB3 was “inactive” each time. The Potency entry in the assay on ICS and in the assay on JCK was “inactive” throughout.
On to `C[C@]12O[C@H](C[C@]1(O)CO)n1c3ccccc3c3c4c(c5c6ccccc6n2c5c31)CNC4=O`, for which the Potency is 269 nM (active) in the assay with CP269; 224 nM (active) with CP286; 338 nM (active) in the assay on CP291; 379 nM (active) with CP297; 601 nM (active) in the assay with CP305; 426 nM (active) in the assay with CP315. Moreover, the Potency in the assay with CP325 was 536 nM (active); in the assay with CP329, 426 nM (active); in the assay with CP335 it was 239 nM (active); with DFO2036 it was 316 nM (active); with DIV14 it was 120 nM (active); in the assay with DIV17, 135 nM (active). Moreover, the Potency in the assay with DIV30 was 269 nM (active); with Dd2, 355 nM (active); in the assay on ECU, 398 nM (active); with FAB9 it was 2000 nM (active); in the assay with GB4, 269 nM (active); with HB3, 447 nM (active). Moreover, the Potency in the assay on ICS is 112 nM (active); in the assay on JCK it was 4470 nM (active).
